Source: PubChem
The sample as a whole holds a higher share of hits than the screen did.
Pf Dd2 inh – inhibitors of Plasmodium falciparum Dd2 growth; hit rate 4.3% among 120,000; Potency, µM (doses to about 28.9 µM), most hits filed as inhibitors; P. falciparum Dd2 growth, SYBR Green, 72 h; AID 1347417; active means well fitted inhibition curve with a large enough effect; further: nearly all actives have a fitted effect of over 65% in size
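Readout: SYBR Green fluorescence, 485 nm excitation, 535 nm emission, after ~16 h lysis at 37C. Before that, Dd2-infected red cells (2.5% hematocrit) grew 72 h with compound, 29 uM top final concentration.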
Hits are given with their value; [ ] = remark or other dose.

COc1ccc(CC(=O)N2CCn3c(nnc3-c3ccc(OC)cc3)C2)cc1 was read as Pf Dd2 inh inactive.
Screening O=C(C1CCOCC1)N1CCC(Oc2ccccc2-c2nc(-c3ccccc3)no2)C1 (stereo not given) returned Pf Dd2 inh inactive.
COc1cccc(NS(=O)(=O)c2ccc3c(c2)[C@H]2C=CC[C@H]2[C@@H](c2ccccc2Cl)N3)c1 was read as Pf Dd2 inh 10µM.
Screening CN1CC2(CCCN(Cc3cc(F)ccc3-n3cccn3)C2)OC1=O (stereo not given) returned Pf Dd2 inh inactive.
COc1cc2nc(SCC(=O)Nc3cccc(C)c3)n3nc(CCn4c(C)nc5ccccc54)nc3c2cc1OC was read as Pf Dd2 inh 2.24µM.
Screening O=C(c1ccc(Cl)cc1)N1CCC(N2CC3CCCN3C2=O)CC1 (stereo not given) returned Pf Dd2 inh inactive.
`Cc1ccc(Cn2ccnc2SCC(=O)NCc2ccccc2)cc1` gave Pf Dd2 inh inactive.
O=C1Nc2ccccc2CC12CN(CC1CCNC1)C2 (stereo not given) was read as Pf Dd2 inh inactive.
`COc1cccc(CC2(CO)CCCN(C(=O)c3cn4ccsc4n3)C2)c1` (stereo not given) gave Pf Dd2 inh inactive.
Screening CN(Cc1ccccc1)C1(C(=O)NC2CCC(O)CC2)Cc2ccccc2C1 (stereo not given) returned Pf Dd2 inh inactive.
For Cc1cccc2nc(-c3ccccn3)c(Nc3ccc(F)cc3)n12 the results were Pf Dd2 inh 3.16µM.
Screening CNC(=O)[C@@H]1CN(C(=O)c2cc3ccc(OC)cc3[nH]2)C[C@H]1C1CCN(C)CC1 returned Pf Dd2 inh inactive.
CN[C@@H](C)C(=O)N[C@@]1(C)OC[C@@H]2CC[C@H](C(=O)Nc3ccc(F)c(OC)c3)N2C1=O was read as Pf Dd2 inh inactive.
For COc1ccc(C2(C(=O)N3CCCC(CN4CCCC4)CC3)CC2)cc1 (stereo not given) the results were Pf Dd2 inh 3.2µM.
Screening Cc1ccc(C)c(CN2C(=O)c3ccccc3Sc3ccc(C(=O)NCc4ccco4)cc32)c1 returned Pf Dd2 inh 11µM.
COc1ccc(NC(=O)N2CCN(Cc3nc4ccc(C)cc4o3)CC2)cc1OC was read as Pf Dd2 inh inactive.
For CSc1ccc(NC(=O)C2CCN(c3ncccn3)CC2)cc1 the results were Pf Dd2 inh inactive.
`CCC1Oc2ccc(NC(=O)Cc3ccccc3)cc2CN(Cc2cccc(OC)c2)C1=O` (stereo not given) gave Pf Dd2 inh inactive.
For CC(=O)N1CCCC2(C1)C(=NC1CCCC1)NC(=O)N2c1cc(F)cc(F)c1 (stereo not given) the results were Pf Dd2 inh inactive.
`Cc1cc(OCC(=O)N(Cc2ccc(N(C)C)cc2)Cc2ccco2)cc(C)c1Cl` gave Pf Dd2 inh inactive.
Screening COc1cc(OC(F)(F)F)ccc1C(=O)N1CCC(C(=O)O)(c2ccccc2)CC1 returned Pf Dd2 inh inactive.
`N#Cc1ccc(CN2CCC3(COC(=O)N3Cc3ccccc3)C2)cc1` (stereo not given) gave Pf Dd2 inh inactive.
Screening COc1ccc(-c2cc(N3CCN(C(=O)c4ccc(C)cc4)CC3)n[nH]2)cc1 returned Pf Dd2 inh inactive.
Screening COc1ccc(C(=O)N2CCCC3(C2)C(=NC2CCCCC2)NC(=O)N3c2cc(F)cc(F)c2)cc1 (stereo not given) returned Pf Dd2 inh inactive.
For COc1ccc(-c2nnc3n2CCN(C(=O)c2ccc(C(F)(F)F)cc2)C3)cc1 the results were Pf Dd2 inh inactive.
Screening O=C(COc1ccccc1)N1CCC(O)(c2csc(CN3CCc4ccccc4C3)n2)CC1 returned Pf Dd2 inh inactive.
Screening Cn1ccnc1-c1ccc(N2CCC(C(O)Cc3ccccc3)CC2)nn1 (stereo not given) returned Pf Dd2 inh inactive.
Screening COc1ccc(-c2cnc(Nc3ccc(CN4CCN(C)CC4)cc3)c3c2CCO3)cn1 returned Pf Dd2 inh 6.3µM.
`Cc1cc(C)c(NC(=O)CSc2nncn3c2cc2oc(C)cc23)c(C)c1` gave Pf Dd2 inh inactive[5.79 µM].
O=C1NC(=NC2CCCC2)C2(CCCN([S+](=O)([O-])c3ccccc3)C2)N1c1cc(F)cc(F)c1 (stereo not given) was read as Pf Dd2 inh inactive.
For CCOC(=O)c1nc(Nc2ccc(OC)cc2)c2ccccc2n1 the results were Pf Dd2 inh inactive.
Screening COC1CN(c2cccc(F)c2)C12CCN(C(=O)NC1CCCCC1)CC2 (stereo not given) returned Pf Dd2 inh 6.3µM.
`Cc1ccc(-c2nonc2NC(=O)c2ccc(F)cc2)cc1C` gave Pf Dd2 inh inactive.
For COc1ccc(Cl)cc1-c1ccc2c(c1)C(=O)N1CC[C@H](NC(=O)c3cccs3)[C@H]1C(=O)N2 the results were Pf Dd2 inh 7.9µM.
Screening COc1cccc(N2CC(C(=O)N3CCC(C#N)CC3)NC2=O)c1 (stereo not given) returned Pf Dd2 inh inactive.
`CN(C)C[C@@H]1CN(C)C[C@H]1NS(=O)(=O)c1ccc2c(c1)CCCC2` gave Pf Dd2 inh 3.16µM.
Cc1ccc(C2C=C(c3ccc(Cl)cc3)Nc3nc(NS(=O)(=O)c4ccccc4)nn32)cc1 (stereo not given) was read as Pf Dd2 inh inactive.
Screening CCCNC(=O)N1CCC(c2nc(CCOc3cccc(C)c3)no2)C1 (stereo not given) returned Pf Dd2 inh inactive.
Screening COc1cccc(NC(=O)N(CCC(C)C)C2CCN(C(C)C)CC2)c1 returned Pf Dd2 inh inactive.
COc1ccc(CNC(=O)c2cc(-c3ccc(C)cc3)nc3n[nH]c(-c4ccc(Br)cc4)c23)cc1 was read as Pf Dd2 inh inactive.
Screening COCCOC1CCOC2(CCN(C(=O)c3ccccc3OC)CC2)C1 (stereo not given) returned Pf Dd2 inh inactive.
`CCOC(=O)c1cc(C)n(CC(=O)N2CCCOCCNC(=O)CC2)c1C` gave Pf Dd2 inh inactive.
For CCOC(=O)c1cccc(Nc2cc(-c3ccccc3)ncn2)c1 the results were Pf Dd2 inh inactive.
For COc1ccc([C@H]2C[C@@H](O)[C@@H](O)[C@@H]2NC(=O)Nc2ccc(C(F)(F)F)cc2)cc1 the results were Pf Dd2 inh 3.2µM.
`Cn1cc(CN2C[C@@H]3C[C@H]2C(=O)N(CC2CC2)c2ccccc2O3)c2ccccc21` gave Pf Dd2 inh inactive.
Screening CS(=O)(=O)c1ccc(CN[C@@H]2CO[C@H](CNC(=O)Nc3ccccc3)[C@H]2O)cc1 returned Pf Dd2 inh inactive.
`CCC1=NS(=O)(=O)c2cc(NC(C)=O)ccc2N1CC(C)C` gave Pf Dd2 inh inactive.
`COc1ccc(CN(CC2CCCO2)C(=O)C2CCN(CC(N)=O)CC2)cc1` (stereo not given) gave Pf Dd2 inh inactive.
COC[C@@H]1CN(C(=O)c2ccco2)C[C@H]1c1nc(C2CC2)no1 was read as Pf Dd2 inh inactive.
Screening COc1ccc(-c2ccnc3nc(C4CC4)nn23)c(F)c1 returned Pf Dd2 inh inactive.
Cc1cc(Nc2ccc(F)cc2F)nc(-n2nc(C)cc2C)n1 was read as Pf Dd2 inh inactive.
